Compounds with a hit are over-represented: about 2.8% of the library has one in this group of screens.
IP6K1 inh – Primary qHTS assay for small molecule inhibitors of Inositol hexaphosphate kinase 1 (IP6K1); Inositol hexakisphosphate kinase 1 (Homo sapiens), Q92551; IP6K1 kinase, ADP-Glo luminescence, 2 h; hits give low values; activity change, % (series mostly up to about 58 µM); 140,000 compounds, 0.81% hits; AID 1645851, 2021; in the data active = activity change below about -25%; also: % is scaled to controls: 0 for no effect and ±100 for the full control effect
Target sequence (Q92551 whole entry, looked up): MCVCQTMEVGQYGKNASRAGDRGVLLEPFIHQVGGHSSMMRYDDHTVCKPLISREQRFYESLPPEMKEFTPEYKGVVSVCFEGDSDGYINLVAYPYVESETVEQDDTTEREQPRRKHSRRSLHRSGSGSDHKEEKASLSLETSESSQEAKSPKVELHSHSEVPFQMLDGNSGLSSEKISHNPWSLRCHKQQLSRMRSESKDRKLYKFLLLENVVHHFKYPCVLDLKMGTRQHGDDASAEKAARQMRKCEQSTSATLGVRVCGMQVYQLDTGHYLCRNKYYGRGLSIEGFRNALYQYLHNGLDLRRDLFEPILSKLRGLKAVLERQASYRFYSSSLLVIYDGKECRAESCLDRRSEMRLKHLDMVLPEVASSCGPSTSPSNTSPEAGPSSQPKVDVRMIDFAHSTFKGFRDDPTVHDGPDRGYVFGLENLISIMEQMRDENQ
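ADP-Glo luminescence measures ADP made by human IP6K1 during a 2 h RT reaction with ATP/IP6 (mix at 1.3 mM/130 uM); top library doses 57.5 and 19.1 uM final.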
KDM5B inhibitor – Primary screen for KDM5B Histone Demethylases FDH-coupled qHTS; Lysine-specific demethylase 5B (Homo sapiens), Q9UGL1; Potency, µM (highest dose often 57.7 µM), most hits filed as inhibitors; KDM5B demethylase, FDH-coupled NADH fluorescence (FDH is formaldehyde dehydrogenase); 220,000 compounds, 2.6% hits; also: potency is read from the fitted curve at half-maximal effect; 0% is about no effect; nearly all actives have a fitted effect of over 70% in size
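Compound dilutions met 200 nM (final) KDM5BΔAP for 10 min at room temperature before substrate addition. The substrate mix held 12.5 µM H3K4me3 with cofactors 25 µM α-ketoglutarate and 50 µM Fe²⁺. NADH signal gain over 30 min defined activity.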
SNCA expr inhib – Primary qHTS assay for inhibitors of alpha-synuclein gene (SNCA) expression. 140,000 compounds, 0.17% hits. Potency, µM (series often up to 57.2 µM), inactives show at the highest dose activity change, negative = inhibition, usual class: inhibitors. HEK-293 SNCA-luciferase knock-in, luminescence, 24 h;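 also: potency is read from the fitted curve at half-maximal effect; plate controls were DMSO cells for no effect and cell-free wells for full effect; nearly all actives have a fitted effect of over 45% in size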
SNCA viab count – GF-AFC viability counterscreen for inhibitors of alpha-synuclein gene (SNCA) expression; HEK-293-SNCA-luc viability, GF-AFC fluorescence, 24 h; Potency, µM (highest dose often 57.1 µM), for inactives: at the highest dose activity change, negative = cytotoxicity, hits mostly cytotoxic; 150,000 compounds, 0.12% hits; AID 1671193, 2021;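 also: potency is read from the fitted curve at half-maximal effect; 0% = DMSO-treated cells and -100% = medium-only wells without cells; nearly all actives have a fitted effect of over 30% in size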
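HEK-293-SNCA-luc cells (1500/well) plated 24 h, then exposed 24 h to a dilution series; GF-AFC added 30 min at 37C, fluorescence 405/540 nm; normalised to medium-only and DMSO wells, Hill fit.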
Numbers without * were called inactive; ! = not active in a repeat; [ ] = dose if it differs, or a comment. Unless noted, calls follow the shape of the dose curve; as a rule, active = well fitted curve in the direction sought with a large enough effect; inconclusive = small, poorly fitted or top-dose-only effect, or another doubt; inactive = no such curve, though single readings can be large; an effect the other way counts as inactive or inconclusive.

How did Cc1ccc(C(=O)N2CCCN(c3ccnc4ccnn34)CC2)cc1 do in these assays?
IP6K1 inh: -5; SNCA expr inhib: -4%; SNCA viab count: 7%

Results for Cc1nc(-c2ccc(F)cc2)n(Cc2nc(-c3ccc(OC(C)C)cc3)oc2C)c(=O)c1CCO ?
IP6K1 inh: -2; KDM5B inhibitor: 16µM*; SNCA expr inhib: 19%; SNCA viab count: 5%

What do the screens show for `CCCn1cc(-c2ccnc(NC3CCN(Cc4cccnc4)CC3)n2)c(C)n1`?
IP6K1 inh: -3; KDM5B inhibitor: 32µM*; SNCA expr inhib: inconclusive; SNCA viab count: inconclusive

Results for COC(=O)[C@@H]1Cc2ncn(Cc3ccc(OC)cc3)c2CN1S(=O)(=O)c1cccc2c(N(C)C)cccc12 ?
IP6K1 inh: 22; KDM5B inhibitor: 18µM*; SNCA expr inhib: -7%; SNCA viab count: -2%

Results for COc1cccc(-c2cnc3n[nH]c(-c4ccc(F)cc4C)c3n2)c1 ?
IP6K1 inh: 25; KDM5B inhibitor: inconclusive; SNCA expr inhib: -25%[87.6 µM]; SNCA viab count: 7%[87.6 µM]

Results for CN1C(=O)c2ccc(NC(=O)Cn3nc4c(cc3=O)CCCC4)cc2C1=O ?
IP6K1 inh: 21; KDM5B inhibitor: 28µM*; SNCA expr inhib: -16%; SNCA viab count: 8%

How did Cc1cccc(/C=C2\Cc3ccccc3C2=O)c1 do in these assays?
KDM5B inhibitor: inactive

How did CN1CCC(NC(=O)c2ccc3c(c2)n(Cc2ccc(F)cc2)c(=O)c2ccnn23)CC1 do in these assays?
IP6K1 inh: 4; KDM5B inhibitor: 28µM*; SNCA expr inhib: 7%; SNCA viab count: inconclusive

How did Cc1ccc(NC(=O)C(C)SC(c2ccc(F)cc2)c2ccc(F)cc2)c(C)c1 (centres undefined) do in these assays?
KDM5B inhibitor: inactive

Results for CCCN1CCCCC12Cc1ccccc1CN(C(=O)C1CCCC1)C2 (centres undefined) ?
IP6K1 inh: -6; KDM5B inhibitor: 50µM*; SNCA expr inhib: -20%; SNCA viab count: -23%

What do the screens show for `COc1cccc(CN[C@H]2[C@H](O)[C@H](O)C[C@@H]2c2ccc(N3CCOCC3)nc2)c1`?
IP6K1 inh: 0; KDM5B inhibitor: 35µM*; SNCA expr inhib: -15%[87.6 µM]; SNCA viab count: -3%[87.6 µM]

Results for COCC(=O)NC[C@H]1CCN(Cc2ccc(Cl)cc2)C[C@H]1N(C)C ?
IP6K1 inh: 12; KDM5B inhibitor: inactive; SNCA expr inhib: 10%; SNCA viab count: 0%[12.5 µM]

What do the screens show for `CCCNC(=O)CCc1ccnc(N2CCOCC2)c1`?
IP6K1 inh: -7; KDM5B inhibitor: 28µM*; SNCA expr inhib: 3%; SNCA viab count: -1%

How did Cc1ccc(-c2cc3c(=O)n(CCNC(=O)c4ccc(Cl)cc4)ccn3n2)cc1C do in these assays?
IP6K1 inh: -4; KDM5B inhibitor: 14µM*; SNCA expr inhib: 17%; SNCA viab count: -12%

What do the screens show for `Cc1ccc(C(=O)C(C)n2c(N3CCOCC3)nc3c2c(=O)n(C)c(=O)n3C)cc1` (centres undefined)?
KDM5B inhibitor: inactive

Results for Cc1nn(-c2ccccc2)c2c1C(C)N(C1CN([S+](=O)([O-])c3ccccc3)C1)C2=O (centres undefined) ?
IP6K1 inh: 13

Results for COc1ccc(-c2nc3c(c(=O)[nH]2)CCN(C(=O)Cc2ccsc2)C3)cc1 ?
IP6K1 inh: 6; KDM5B inhibitor: inconclusive; SNCA expr inhib: 14%; SNCA viab count: inconclusive

How did COc1cc2c(Nc3ccc(Cl)c(Cl)c3F)ncnc2cc1OCC1C[C@@H]2CN(C)C[C@@H]2C1 (some centres undefined) do in these assays?
IP6K1 inh: -20; SNCA expr inhib: -24%; SNCA viab count: inconclusive

How did COc1ccc(CCNc2nc(-c3ccccc3)cs2)cc1OC do in these assays?
KDM5B inhibitor: inactive

How did CN(C)c1cccc(C(=O)NC2CCN(c3cc(-c4ccccc4)[nH]n3)CC2)c1 do in these assays?
IP6K1 inh: 15; KDM5B inhibitor: 20µM*; SNCA expr inhib: 79%; SNCA viab count: -13%

How did COCCNc1ncccc1-c1noc([C@@H]2CCCN2Cc2ccccn2)n1 do in these assays?
IP6K1 inh: -12; KDM5B inhibitor: 32µM*; SNCA expr inhib: inconclusive; SNCA viab count: -26%[87.6 µM]

How did CCOC(=O)COc1ccc([N+](=O)[O-])cc1-c1ccnc2cc(-c3ccc(C)cc3)nn12 do in these assays?
IP6K1 inh: 2; KDM5B inhibitor: inactive; SNCA expr inhib: 15%; SNCA viab count: 3%

How did COC(=O)c1ccc(C)c(NC(=O)Cc2cc(C(C)=O)ccc2OC)c1 do in these assays?
KDM5B inhibitor: inactive

Results for O=C(NC1CCN(c2cc(-c3cccs3)[nH]n2)C1)c1cccc(Br)c1 (centres undefined) ?
IP6K1 inh: 2; KDM5B inhibitor: 7.9µM*; SNCA expr inhib: inconclusive; SNCA viab count: inconclusive

Results for CCc1nc2c(c(-c3ccc(O)cc3)n1)CCN(Cc1ccc(C(F)(F)F)cc1)CC2 ?
IP6K1 inh: 4; KDM5B inhibitor: inactive; SNCA expr inhib: -14%; SNCA viab count: 2%

How did CCSc1oc(-c2ccccc2)nc1S(=O)(=O)c1ccc(F)cc1 do in these assays?
KDM5B inhibitor: inactive

How did CC1(CNc2ccccc2)COc2ccc(C(=O)NC3CCC(O)CC3)cc2N1 (centres undefined) do in these assays?
IP6K1 inh: 2; KDM5B inhibitor: inconclusive; SNCA expr inhib: -2%[87.6 µM]; SNCA viab count: 3%[87.6 µM]

How did CC(C)NC(=O)C1CCCN(Cc2cccc(-c3ccsc3)c2)C1 (centres undefined) do in these assays?
IP6K1 inh: -10

Results for Cc1ccc2c(C(=O)N3CCN(C4CCCCC4)CC3)cc(NC(=O)C(C)C)cc2n1 ?
IP6K1 inh: 8; KDM5B inhibitor: 11µM*; SNCA expr inhib: -1%; SNCA viab count: -6%

How did COc1ccc(CCNC(=O)c2c(C)noc2-c2ccc3c(c2)OCO3)cc1OC do in these assays?
IP6K1 inh: -2; KDM5B inhibitor: 28µM*; SNCA expr inhib: 11%; SNCA viab count: -1%

Results for Cc1ccoc1-c1nc2ccncc2[nH]1 ?
IP6K1 inh: 0; KDM5B inhibitor: 32µM*!; SNCA expr inhib: 48%[87.6 µM]; SNCA viab count: 4%[87.6 µM]

What do the screens show for `CCN(CC)S(=O)(=O)c1ccc2c(c1)nc(SCC(=O)Nc1ccc(OC)cc1)n2CC`?
KDM5B inhibitor: inactive

How did COc1ncccc1-c1ccnc(-c2nnc(C)n2C2CCCCC2)c1 do in these assays?
IP6K1 inh: -5; KDM5B inhibitor: 28µM*; SNCA expr inhib: inconclusive; SNCA viab count: -16%[87.6 µM]

Results for CN1CCC2(C1)CN(CC1CCOCC1)c1ccc(C(=O)NCc3ccccc3)cc12 (centres undefined) ?
IP6K1 inh: 3; KDM5B inhibitor: 40µM*; SNCA expr inhib: -11%[87.6 µM]; SNCA viab count: 3%[87.6 µM]

How did c1ccc(Nc2cc3c(cn2)CN(Cc2ccsc2)CCN3)cc1 do in these assays?
IP6K1 inh: 12; KDM5B inhibitor: 40µM*; SNCA expr inhib: 27%[87.6 µM]; SNCA viab count: inconclusive
